Measured values taken from PubChem BioAssay (Tox21).
Activity calls are given as the source filed them. Where a call stands in place of a potency, no number is given. The call rests on the fitted dose curve; in most records, active means well fitted activation curve with a large enough effect in the repeat runs; inconclusive means weak or mixed curves; inactive means flat fitted curve, though single readings scatter.

assay: A CellTox Green Cytotoxicity Assay to monitor cytotoxicity in HepG2 cells - 0 hour (AID 1224882); conditions: CellTox Green fluorescence; series mostly up to 76.8 µM; further: nearly all actives have a fitted effect of over 35% in size
From the text: National Center for Advancing Translational Sciences [NCATS]
NIH Chemical Genomics Center [NCGC]
U.S. Environmental Protection Agency [EPA]
National Institutes of Environmental Health Sciences [NIEHS]
National Toxicology Program [NTP]
Cell-based models are critical for drug discovery. Determining the natural cytotoxic effects resulting from test compounds is an essential research activity. A CellTox Green Cytotoxicity Assay to monitor cytotoxicity in real time of continues cell culture during 40 hours of the compound treatment was used to screen Tox21 10K library compounds in HepG2 cells. CellTox Green Cytotoxicity Assay is a nonlytic, homogeneous, biofluorescent method to measure cytotoxicity in cell culture after experimental manipulation. The assay system uses a proprietary asymmetric cyanine dye that is excluded from viable cells but preferentially stains the dead cell's DNA. […] Viable cells produce no appreciable increases in fluorescence. Therefore, the fluorescence signal produced by the binding interaction with dead cell DNA is proportional to cytotoxicity.
The mixture of HepG2 cell suspension and reagents were dispensed at 600cells/6 ul/well in 1536-well tissue culture treated black solid bottom plates using a Multidrop dispenser. After the assay plates were incubated at a 37 C/5% CO2 incubator for 5 hours, 23 nL of compounds dissolved in DMSO, positive and negative controls was transferred to the assay plate by a pintool work station. The plates were incubated at 37 C for 40 hours. The fluorescence intensity were measured at 0h, 8h, 16h, 24h, 32h and 40h time points using ViewLux plate reader during compound treatment.
Potency means the concentration at half of the fitted maximal effect.

Row | Compound | cytotoxicity | Potency
1 | Brc1c2ccccc2c(Br)c2ccccc12 | 5.32% [at 6.97 µM] (inactive) | 
2 | OCCN1CCN(CCCN2c3ccccc3C=Cc3ccccc32)CC1 |  | inactive
3 | Cc1cccc(C)c1NC(=O)CN(CC(=O)O)CC(=O)O |  | inactive
4 | C[N+](C)(C)CCOC(=O)CCC(=O)OCC[N+](C)(C)C |  | inactive
5 | C[C@@H](c1ncncc1F)C(O)(Cn1cncn1)c1ccc(F)cc1F (stereo not given in full) |  | inactive
6 | CCOc1ccc(N=Nc2ccc(/C=C/c3ccc(N=Nc4ccc(OCC)cc4)cc3S(=O)(=O)O)c(S(=O)(=O)O)c2)cc1 |  | inactive
7 | OC[C@H]1O[C@@H](OCCc2ccc(O)cc2)[C@H](O)[C@@H](O)[C@@H]1O |  | inactive
8 | O=C(O)C(S)C(S)C(=O)O (stereo not given) |  | inactive
9 | C=C(C)C(=O)OCC |  | inactive
10 | Nc1cccc([N+](=O)[O-])c1 |  | inactive
11 | O=[N+]([O-])c1cccc(S(=O)(=O)O)c1 |  | inactive
12 | CN1Cc2cc(C(=O)N3CCC(C4CCNCC4)CC3)ccc2NC(CC(=O)O)C1=O (stereo not given) |  | inactive
13 | O=C(O)C1(C(=O)O)CCC1.[NH2-].[NH2-].[Pt+2] |  | inactive
14 | C=C1C(=C/C=C2\CCC[C@]3(C)[C@@H]([C@H](C)/C=C/[C@@H](O)C4CC4)CC[C@@H]23)C[C@@H](O)C[C@@H]1O |  | inactive
15 | O=[N+]([O-])c1ccc(NCCO)c(OCCO)c1 |  | inactive
16 | CC1CCC(=O)C1=O (stereo not given) |  | inactive
17 | O=C(NCCO[N+](=O)[O-])c1cccnc1 |  | inactive
18 | CN1CCN(C(c2ccccc2)c2ccccc2)CC1 |  | inactive
19 | NCC(=O)CCC(=O)O |  | inactive
20 | C/C=C(/C(=C/C)c1ccc(OC(C)=O)cc1)c1ccc(OC(C)=O)cc1 |  | inactive

Row | Compound | cytotoxicity | Potency
21 | CCN(CC)c1ccc2c(-c3ccccc3C(=O)O)c3ccc(=[N+](CC)CC)cc-3oc2c1 |  | 21.9 µM (active)
22 | COc1ccc(C(=O)N2CCN(CC(=O)N3CCOCC3)CC2)cc1 |  | inactive
23 | CCC(C)c1cc(C(C)(C)C)c(O)c(C(C)(C)C)c1 (stereo not given) |  | inactive
24 | O=[N+]([O-])c1ccc2[nH]ncc2c1 |  | inactive
25 | C=C(C)C(=O)OCCOCC |  | inactive
26 | C=C1[C@H]2CC[C@@H]3[C@H]2C(C)(C)CCC[C@]13C |  | inactive
27 | c1cc(CCCc2ccncc2)ccn1 |  | inactive
28 | CCOC(=O)NCCOc1ccc(Oc2ccccc2)cc1 |  | inactive
29 | CCN(CC)CCOC(=O)C(c1ccccc1)C1CCCCC1 (stereo not given) |  | inactive
30 | CCCCC1=NC2(CCCC2)C(=O)N1Cc1ccc(-c2ccccc2-c2nn[nH]n2)cc1 |  | inactive
31 | O=C1OC(=O)C2C3C=CC(C3)C12 (stereo not given) |  | inactive
32 | C=CC1CC2C=CC1C2 (stereo not given) |  | inactive
33 | O=C(O)CC(=O)C(=O)O |  | inactive
34 | Cc1ccc(C(C)OC(=O)C2(C)CCC(C(=O)O)C2(C)C)cc1 (stereo not given) |  | inactive
35 | Nc1ccc(S(=O)(=O)Nc2ccccc2)cc1 |  | inactive
36 | CC1OC(=O)C(C)OC1=O (stereo not given) |  | inactive
37 | O=C(OCCc1ccccc1)c1ccccc1 |  | inactive
38 | CC(C)(CO)[N+](=O)[O-] |  | inactive
39 | COCC(C)OC(C)=O (stereo not given) |  | inactive
40 | COc1cc(Cl)c(OC)cc1N |  | inactive
